In PubChem BioAssay (Tox21):
Where “and” joins values, the source holds several entries; their conditions need not be identical. Equal values may be shown once. Records with an inconclusive call do not appear. Where a call stands in place of a potency, no number is given. The source holds several records for some structures; these can differ, active in one and inactive in another. Calls of active or inactive are those of the source. Unless noted, the call rests on the fitted dose curve; in most records, active means well fitted curve in the direction sought with a large enough effect in the repeat runs; inconclusive means weak or mixed curves; inactive means no such curve, though single readings can be large; an effect the other way counts as inactive or inconclusive.

Legend:
[1] = qHTS assay to test for compound auto fluorescence at 535 nm (green) in HEK293 cells (AID 720680)
[2] = qHTS assay to test for compound auto fluorescence at 460 nm (blue) in HEK293 cell free culture (AID 720681)
How it was run: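 Test compounds were pinned into cell-free culture medium (DMEM with 10% FBS) and fluorescence was read directly at Ex/Em 405/460 nm. Signals were expressed as fluorescence equivalents of triamterene, with DMSO vehicle as control.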

[3] = qHTS assay to test for compound auto fluorescence at 535 nm (green) in HEK293 cell free culture (AID 720682)
How it was run: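 Intrinsic compound fluorescence is measured in culture medium containing 10% FBS, with excitation at 485 nm and detection at 535 nm, referenced to fluorescein.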

[4] = qHTS assay to test for compound auto fluorescence at 590 nm (red) in HEK293 cell free culture (AID 720683)
How it was run: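 Tox21 10K library compounds were pinned into cell-free DMEM with 10% FBS and fluorescence was read at excitation 540 nm. Activity is expressed as Rose Bengal sodium equivalency.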

[5] = qHTS assay to test for compound auto fluorescence at 590 nm (red) in HepG2 cell free culture (AID 720684)
How it was run: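 Measured in medium alone (MEM containing 10% FBS) following pintool addition of compound; emission at 590 nm with 540 nm excitation, referenced to Rose Bengal sodium.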

[6] = qHTS assay to test for compound auto fluorescence at 460 nm (blue) in HepG2 cell free culture (AID 720685)
How it was run: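 Compound (23 nL) or DMSO pinned into cell-free MEM with 10% FBS; blue fluorescence read at 405/460 nm excitation/emission, expressed as auto-fluorescence equivalency to triamterene.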

[7] = qHTS assay to test for compound auto fluorescence at 535 nm (green) in HepG2 cell free culture (AID 720686)
[8] = qHTS assay to test for compound auto fluorescence at 460 nm (blue) in HepG2 cells (AID 720687)
How it was run: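 Cells (2,000/well in MEM with 10% FBS) attached overnight at 37 C, then were exposed to compound or DMSO for 1 hr at 37 C, 5% CO2. Fluorescence read at Ex/Em 405/460 nm, expressed as triamterene-equivalent signal.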

[9] = molecular target: Glucocorticoid receptor (Homo sapiens) (UniProt P04150); assay: qHTS assay to identify small molecule agonists of the glucocorticoid receptor (GR) signaling pathway (AID 720691; active means well fitted activation curve with a large enough effect in the signal ratio in the repeat runs, not every such curve was filed as active; the % refers to the signal ratio; further: potency means the concentration at half of the fitted maximal effect)
How it was run: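 qHTS in GR-bla HeLa cells: 4 h settling at 37 C/5% CO2, 18 h compound incubation at 37 C, 2 h LiveBLAzer B/G FRET substrate at room temperature, fluorescence intensity measured.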

[10] = molecular target: Glucocorticoid receptor (Homo sapiens) (UniProt P04150); assay: qHTS assay to identify small molecule antagonists of the glucocorticoid receptor (GR) signaling pathway (AID 720692; active means well fitted inhibition curve with a large enough effect in the signal ratio in the repeat runs, not every such curve was filed as active; the % refers to the signal ratio)
How it was run: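 Inhibition of glucocorticoid signalling is measured in HeLa cells with a GRE-controlled beta-lactamase reporter; cells are co-treated with compound and 5 nM dexamethasone (final) for 18 h before FRET substrate readout.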

[11] = qHTS assay to identify small molecule antagonists of the glucocorticoid receptor (GR) signaling pathway - cell viability counter screen (AID 720693); further: nearly all actives have a fitted effect of over 55% in size
[12] = qHTS assay for identifying genotoxic compounds that show differential cytotoxicity against isogenic chicken DT40 cell lines with known DNA damage response pathways - wild type cell line (AID 743012); further: nearly all actives have a fitted effect of over 60% in size; further: potency means the concentration at half of the fitted maximal effect
How it was run: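 First, wild type DT40 cells were plated at 300 per well and equilibrated about 0.5 h at 37 C/5% CO2. Next, compounds in DMSO were added and exposure lasted 40 h. Finally, CellTiter-Glo was added for 30 min at room temperature and luminescence recorded.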

[13] = qHTS assay for identifying genotoxic compounds that show differential cytotoxicity against isogenic chicken DT40 cell lines with known DNA damage response pathways - Rev3 mutant cell line (AID 743014); further: nearly all actives have a fitted effect of over 55% in size; further: potency means the concentration at half of the fitted maximal effect
[14] = qHTS assay for identifying genotoxic compounds that show differential cytotoxicity against isogenic chicken DT40 cell lines with known DNA damage response pathways - Rad54/Ku70 mutant cell line (AID 743015); further: nearly all actives have a fitted effect of over 60% in size; further: potency means the concentration at half of the fitted maximal effect
[15] = qHTS assay to identify small molecule antagonists of the androgen receptor (AR) signaling pathway - cell viability counter screen (AID 743033; further: nearly all actives have a fitted effect of over 45% in size; further: potency means the concentration at half of the fitted maximal effect)
[16] = qHTS assay to identify small molecule antagonists of the androgen receptor (AR) signaling pathway using the MDA cell line - cell viability counter screen (AID 743041; further: nearly all actives have a fitted effect of over 45% in size; further: potency means the concentration at half of the fitted maximal effect)
How it was run: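 Viability counter screen run alongside the AR antagonist reporter: cells seeded 5 h before compound, R1881 added, 16 h incubation at 37C without CO2, fluorescent CellTiter-Fluor signal quantified.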

[17] = molecular target: Androgen receptor (Homo sapiens) (UniProt P10275); assay: qHTS assay to identify small molecule agonists of the androgen receptor (AR) signaling pathway (AID 743036; active means well fitted activation curve with a large enough effect in the signal ratio in the repeat runs, with a control signal flat, not every such curve was filed as active; the % refers to the signal ratio)
How it was run: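 Agonist activity was scored by beta-lactamase reporter fluorescence in stably transfected HEK293 cells exposed to compounds for 16 h at 37C and 5% CO2. Substrate loading took 2 h at room temperature.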

[18] = molecular target: Androgen receptor (Homo sapiens) (UniProt P10275); assay: qHTS assay to identify small molecule agonists of the androgen receptor (AR) signaling pathway using the MDA cell line (AID 743040; further: nearly all actives have a fitted effect of over 20% in size)
How it was run: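 Luminescence from ONE-Glo, read after 30 min at room temperature, reflects MMTV-driven luciferase in MDA-kb2 cells (AR- and GR-responsive). Treatment lasted 16 h at 37C, 0% CO2.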

[19] = molecular target: Androgen receptor (Homo sapiens) (UniProt P10275); assay: qHTS assay to identify small molecule antagonists of the androgen receptor (AR) signaling pathway using the MDA cell line (AID 743042; further: nearly all actives have a fitted effect of over 55% in size)
How it was run: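 MDA-kb2 cells (human breast carcinoma, stably carrying an MMTV-luciferase reporter responsive to AR and GR) were plated at 3,000 cells/well and preincubated 5 hr at 37C, then given compound plus R1881 agonist for 16 h. ONE-Glo luminescence was read.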

[20] = molecular target: Androgen receptor (Homo sapiens) (UniProt P10275); assay: qHTS assay to identify small molecule antagonists of the androgen receptor (AR) signaling pathway (AID 743035; active means well fitted inhibition curve with a large enough effect in the signal ratio in the repeat runs, not every such curve was filed as active; the % refers to the signal ratio)
How it was run: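 Beta-lactamase FRET read (2 h RT incubation with LiveBLAzer B/G) following 16 h of compound plus R1881 treatment of AR-UAS-bla HEK293 cells, which had been pre-incubated 4 h at 37C.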

Androgen receptor (Homo sapiens), sequence (P10275 whole entry, looked up): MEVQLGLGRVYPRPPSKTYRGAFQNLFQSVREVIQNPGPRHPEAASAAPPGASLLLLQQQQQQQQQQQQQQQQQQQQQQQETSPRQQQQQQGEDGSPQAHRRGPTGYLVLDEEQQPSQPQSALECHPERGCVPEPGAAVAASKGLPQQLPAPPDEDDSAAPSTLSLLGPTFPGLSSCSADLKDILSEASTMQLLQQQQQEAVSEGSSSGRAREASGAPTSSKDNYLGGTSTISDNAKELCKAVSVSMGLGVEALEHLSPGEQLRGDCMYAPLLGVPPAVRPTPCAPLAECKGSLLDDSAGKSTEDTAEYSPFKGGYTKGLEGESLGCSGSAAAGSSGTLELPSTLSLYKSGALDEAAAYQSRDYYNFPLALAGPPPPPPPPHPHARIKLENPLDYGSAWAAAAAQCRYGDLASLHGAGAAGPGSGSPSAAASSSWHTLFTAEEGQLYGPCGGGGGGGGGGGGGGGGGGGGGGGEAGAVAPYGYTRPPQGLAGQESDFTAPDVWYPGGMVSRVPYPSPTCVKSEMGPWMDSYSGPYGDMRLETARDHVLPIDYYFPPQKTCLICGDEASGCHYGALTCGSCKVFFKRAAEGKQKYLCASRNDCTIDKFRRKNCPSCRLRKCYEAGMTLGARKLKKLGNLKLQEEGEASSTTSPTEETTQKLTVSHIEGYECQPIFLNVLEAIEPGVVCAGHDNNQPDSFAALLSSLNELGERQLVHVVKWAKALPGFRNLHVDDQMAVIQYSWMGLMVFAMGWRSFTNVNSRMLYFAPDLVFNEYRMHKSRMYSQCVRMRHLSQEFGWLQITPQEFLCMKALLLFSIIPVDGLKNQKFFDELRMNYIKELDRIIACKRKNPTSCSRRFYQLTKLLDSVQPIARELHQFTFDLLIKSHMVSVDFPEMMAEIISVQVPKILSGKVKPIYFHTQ
Glucocorticoid receptor (Homo sapiens), sequence (P04150 whole entry, looked up): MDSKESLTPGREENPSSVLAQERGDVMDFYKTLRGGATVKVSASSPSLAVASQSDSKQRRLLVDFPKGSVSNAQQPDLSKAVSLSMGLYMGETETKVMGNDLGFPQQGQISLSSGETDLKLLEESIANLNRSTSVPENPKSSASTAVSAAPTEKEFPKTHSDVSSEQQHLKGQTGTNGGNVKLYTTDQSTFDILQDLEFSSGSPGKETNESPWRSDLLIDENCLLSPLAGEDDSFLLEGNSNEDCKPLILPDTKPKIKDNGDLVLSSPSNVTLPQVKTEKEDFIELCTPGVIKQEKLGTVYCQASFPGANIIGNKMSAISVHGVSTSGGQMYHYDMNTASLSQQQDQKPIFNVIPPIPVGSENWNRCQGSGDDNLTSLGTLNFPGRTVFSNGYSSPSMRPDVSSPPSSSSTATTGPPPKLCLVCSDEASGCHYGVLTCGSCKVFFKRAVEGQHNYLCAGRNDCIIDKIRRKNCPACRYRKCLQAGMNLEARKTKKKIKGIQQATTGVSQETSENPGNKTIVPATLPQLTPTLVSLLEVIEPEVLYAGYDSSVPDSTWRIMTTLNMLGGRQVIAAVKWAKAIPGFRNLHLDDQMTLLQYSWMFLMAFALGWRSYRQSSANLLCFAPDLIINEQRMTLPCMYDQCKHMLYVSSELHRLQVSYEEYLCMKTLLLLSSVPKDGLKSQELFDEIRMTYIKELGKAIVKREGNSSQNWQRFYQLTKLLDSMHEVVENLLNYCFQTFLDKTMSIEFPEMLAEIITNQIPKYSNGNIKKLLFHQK

## CCCCC(CC)COP(=O)(OCC(CC)CCCC)OCC(CC)CCCC (centres undefined)
[1]
  Potency: inactive
[2]
  outcome: inactive
[3]
  Potency: inactive
[4]
  Potency: inactive
[5]
  Potency: inactive
[6]
  outcome: inactive
[7]
  Potency: inactive
[8]
  outcome: inactive
[9]
  Potency: inactive
[10]
  Potency: inactive
[11]
  Potency: inactive
[12]
  Potency: inactive
[13]
  Potency: inactive
[14]
  Potency: inactive
[15]
  Potency: inactive
[16]
  Potency: inactive

## Cc1cccc(N(C)C(=S)Oc2ccc3ccccc3c2)c1
[1]
  Potency: inactive
[2]
  outcome: inactive
[3]
  Potency: inactive
[4]
  Potency: inactive
[5]
  Potency: inactive
[6]
  fluorescence, % of fluorescent control: -0.0096% [at 18.6 µM] (inactive)
[7]
  Potency: inactive
[8]
  outcome: inactive
[9]
  Potency: inactive
[10]
  Potency: inactive
[11]
  Potency: inactive
[12]
  Potency: inactive and 30.6 µM (active)
[13]
  Potency: inactive and 43.3 µM (active)
[14]
  Potency: inactive and 30.6 µM (active)
[15]
  Potency: inactive
[16]
  Potency: inactive

## CN(C)CCN(Cc1cccs1)c1ccccn1
[1]
  Potency: inactive
[2]
  outcome: inactive
[3]
  Potency: inactive
[4]
  Potency: inactive
[5]
  Potency: inactive
[6]
  outcome: inactive
[7]
  Potency: inactive
[8]
  outcome: inactive
[9]
  Potency: inactive
[10]
  Potency: inactive
[11]
  Potency: inactive
[12]
  Potency: 29.8 µM (active) and inactive
[13]
  Potency: inactive
[14]
  Potency: inactive
[15]
  Potency: inactive
[16]
  Potency: inactive

## CC(C)=CCC/C(C)=C\CO
[1]
  Potency: inactive
[2]
  outcome: inactive
[3]
  Potency: inactive
[4]
  Potency: inactive
[5]
  Potency: inactive
[6]
  outcome: inactive
[7]
  Potency: inactive
[8]
  outcome: inactive
[9]
  Potency: inactive
[10]
  Potency: inactive
[11]
  Potency: inactive
[13]
  Potency: inactive and 61.1 µM (active)
[14]
  Potency: inactive
[15]
  Potency: inactive
[17]
  outcome: inactive
[16]
  Potency: inactive

## c1ccc2c(c1)c1cccc3ccc4cccc2c4c31
[1]
  Potency: inactive
[2]
  outcome: inactive
[3]
  Potency: inactive
[4]
  Potency: inactive
[5]
  Potency: inactive
[6]
  outcome: inactive
[7]
  Potency: inactive
[8]
  outcome: inactive
[9]
  Potency: 48.6 µM (active) and inactive
[10]
  Potency: inactive
[11]
  Potency: inactive
[12]
  Potency: inactive
[13]
  Potency: inactive
[14]
  Potency: inactive
[15]
  Potency: inactive
[18]
  Potency: inactive
[16]
  Potency: inactive
[19]
  Potency: inactive

## OC1CCCCCCCCCCC1
[1]
  Potency: inactive
[2]
  outcome: inactive
[3]
  Potency: inactive
[4]
  Potency: inactive
[5]
  Potency: inactive
[6]
  outcome: inactive
[7]
  Potency: inactive
[8]
  outcome: inactive
[9]
  Potency: inactive
[10]
  Potency: inactive
[11]
  Potency: inactive
[12]
  Potency: inactive
[13]
  Potency: inactive
[14]
  Potency: inactive
[15]
  Potency: inactive
[16]
  Potency: inactive

## CNCCCC12CCC(c3ccccc31)c1ccccc12
[1]
  Potency: inactive
[2]
  outcome: inactive
[3]
  Potency: inactive
[4]
  Potency: inactive
[5]
  Potency: inactive
[6]
  outcome: inactive
[7]
  Potency: inactive
[8]
  outcome: inactive
[9]
  Potency: inactive
[10]
  Potency: inactive
[11]
  Potency: inactive
[12]
  Potency: 10.6 µM (active) and 6.86 µM (active)
[13]
  Potency: 21.1 µM (active) and 12.2 µM (active)
[14]
  Potency: 13.3 µM (active) and 6.86 µM (active)
[15]
  Potency: inactive and 43.6 µM (active)
[16]
  Potency: 61.1 µM (active)

## CC(=O)C1(C)CC2=C(CCCC2(C)C)CC1C (centres undefined)
[1]
  Potency: inactive
[2]
  outcome: inactive
[3]
  Potency: inactive
[4]
  Potency: inactive
[5]
  Potency: inactive
[6]
  outcome: inactive
[7]
  Potency: inactive
[8]
  outcome: inactive
[9]
  Potency: inactive
[10]
  Potency: inactive
[11]
  Potency: inactive
[12]
  Potency: inactive
[13]
  Potency: inactive
[14]
  Potency: inactive and 54.5 µM (active)
[15]
  Potency: inactive
[20]
  Potency: inactive
[17]
  outcome: inactive
[18]
  Potency: inactive
[16]
  Potency: inactive
[19]
  Potency: inactive

## Cc1c(OCC(F)(F)F)ccnc1CS(=O)c1nc2ccccc2[nH]1 (centres undefined)
[1]
  Potency: inactive
[2]
  outcome: inactive
[3]
  Potency: inactive
[4]
  Potency: inactive
[5]
  Potency: inactive
[6]
  outcome: inactive
[7]
  Potency: inactive
[8]
  outcome: inactive
[9]
  Potency: inactive
[10]
  Potency: inactive
[11]
  Potency: inactive
[12]
  Potency: inactive
[13]
  Potency: inactive and 54.5 µM (active)
[15]
  Potency: inactive
[16]
  Potency: inactive

## CCC(C)CO (centres undefined)
[1]
  Potency: inactive
[2]
  outcome: inactive
[3]
  Potency: inactive
[4]
  Potency: inactive
[5]
  Potency: inactive
[6]
  outcome: inactive
[7]
  Potency: inactive
[8]
  outcome: inactive
[9]
  Potency: inactive
[10]
  Potency: inactive
[11]
  Potency: inactive
[12]
  Potency: inactive
[13]
  Potency: inactive
[14]
  Potency: inactive
[15]
  Potency: inactive
[16]
  Potency: inactive

## CCCCC(CC)COCC1CO1 (centres undefined)
[1]
  Potency: inactive
[2]
  outcome: inactive
[3]
  Potency: inactive
[4]
  Potency: inactive
[5]
  Potency: inactive
[6]
  outcome: inactive
[7]
  Potency: inactive
[8]
  outcome: inactive
[9]
  Potency: inactive
[10]
  Potency: inactive
[11]
  Potency: inactive
[12]
  Potency: inactive
[13]
  Potency: inactive
[14]
  Potency: inactive
[15]
  Potency: inactive
[16]
  Potency: inactive

## CC(C)(C)NC(=O)[C@H]1CC[C@H]2[C@@H]3CC[C@H]4NC(=O)C=C[C@]4(C)[C@H]3CC[C@]12C
[1]
  Potency: inactive
[2]
  outcome: inactive
[3]
  Potency: inactive
[4]
  Potency: inactive
[5]
  Potency: inactive
[6]
  outcome: inactive
[7]
  Potency: inactive
[8]
  outcome: inactive
[9]
  Potency: inactive
[10]
  Potency: inactive
[11]
  Potency: inactive
[12]
  Potency: inactive
[13]
  Potency: inactive and 60.4 µM (active) and 27.3 µM (active)
[14]
  Potency: inactive and 68.6 µM (active)
[15]
  Potency: inactive
[16]
  Potency: inactive

## C/C=C/C(=O)O
[1]
  Potency: inactive
[2]
  outcome: inactive
[3]
  Potency: inactive
[4]
  Potency: inactive
[5]
  Potency: inactive
[6]
  outcome: inactive
[7]
  Potency: inactive
[8]
  outcome: inactive
[9]
  Potency: inactive
[10]
  Potency: inactive
[11]
  Potency: inactive
[12]
  Potency: inactive
[13]
  Potency: inactive
[14]
  Potency: inactive
[15]
  Potency: inactive
[16]
  Potency: inactive

## CCCCC(CC)COC(=O)c1ccc(N(C)C)cc1 (centres undefined)
[1]
  Potency: inactive
[2]
  outcome: inactive
[3]
  Potency: inactive
[4]
  Potency: inactive
[5]
  Potency: inactive
[6]
  outcome: inactive
[7]
  Potency: inactive
[8]
  outcome: inactive
[9]
  Potency: inactive
[10]
  Potency: inactive
[11]
  Potency: inactive
[12]
  Potency: inactive
[13]
  Potency: inactive and 54.5 µM (active)
[14]
  Potency: inactive and 43.3 µM (active)
[15]
  Potency: inactive
[16]
  Potency: inactive
